# Inconclusive results are not listed. A call without a number means that no potency is given here. Calls of active or inactive are those of the source. Calls come from the whole dose curve; as a rule, active = well fitted inhibition curve with a large enough effect; inconclusive = small, poorly fitted or top-dose-only effect; inactive = no such curve, though single readings can be large or run the other way.
# Molecular target: M-phase phosphoprotein 8 (Homo sapiens) (UniProt Q99549)
# Assay: qHTS Validation Assay for Inhibitors for MPP8 Chromodomain Interactions with Methylated Histone Tails (AID 488949); note: nearly all actives have a fitted effect of over 55% in size
# Settings: AlphaScreen MPP8 binding to H3K9me3 peptide; series mostly up to 114 µM
# From the text: As our understanding of epigenetics expands, it is becoming clear that players in this field are potential targets for drug development. This area of epigenetic therapy has established applications for the treatment of cancer and neurological diseases. We have been involved in this field for a number of years and have performed high-throughput screens to identify the first small molecule inhibitors of protein methyltransferases. These methyltransferases target multiple substrates, and thus regulate many arms of an epigenetic pathway. The methylation of different substrates often generates docking sites for effector proteins that harbor binding domains (chromo, tudor, PHD, MBT and ANK repeats). It has been proposed that the binding sites generated for different proteins by these post-translational modifcations mediate downstream effects on chromatin. Consistent with this theory, di- and tri-methylation of histone H3K9 facilitates the binding of heterochromatin protein HP1. The HP1 protein harbors a chromodomain that is responsible for the methyl-dependent interaction between HP1 and lysine 9 of histone H3. HP1 was first described in flies as a heterochromatin associated protein that can regulate gene silencing. It harbors a chromodomain that binds H3K9me3. In addition, it harbors a chromoshadow domain that interacts with a large number of proteins that are involved in heterochromatin formation and gene repression. There are three highly related HP1 isoforms. All three variants are associated with pericentric heterochromatin and it is not clear whether they have specific or redundant functions. MPP8 is also involved in the repression of gene in euchromatic regions (unpublished data) and like HP1 its chromodomain binds H3K9me3. MPP8 harbors an ankyrin repeat region that is likely involved in binding and recruiting interacting proteins with transcriptional repressive function, much like the chromoshadow domain of HP1 does. We hypothesize that by inhibiting specific protein-protein interactions we will be able to develop compounds that block a single arm of an epigenetic pathway. The specificity attained by blocking a single protein-protein interaction will be far greater than that attained by blocking the enzyme that regulates one of many interactions. Low-affinity protein-protein interactions (Kd in the single- to double-digit micromolar range) such as those discussed here have been very difficult to assay by traditional techniques such as fluorescence polarization or fluorescence resonance energy transfer. We have developed a sensitive chemiluminescence-based assay (Quinn, et al. 2009), which serves as the starting point for this project. The following is a validation assay to identify lead compounds that can block methyl-dependent protein-protein interactions (specifically MPP8), which can be used as probes to analyze these methyl-driven interactions and perhaps even developed into targeted epigenetic therapies. Assay Provider: Mark T. Bedford, MD Anderson Screening Center PI: Austin, C.P. Screening Center: NIH Chemical Genomics Center [NCGC]
# To each well, 2 uL of MPP8 protein (final 50 nM) and 1 uL biotinylated histone peptide trimethylated at Lys9 [b-H3(1-18)K9me3] (final 50 nM) was added in 1x PBS buffer, pH 7.4, containing 0.01% Tween-20 using a nanoliter dispenser. Formation of a protein-peptide complex proceeded at room temperature for 30 min. A Kalypsys pin-tool was employed to transfer 23 nL of library compound solution in DMSO to each well. Aurintricarboxylic acid (ATA) was used as an intraplate control with a 12-point titration in duplicate. Following a 30 min incubation of the protein-peptide complex with compounds at room temperature, a mixture of 40 ug/mL each streptavidin-coated donor and nickel chelate acceptor AlphaScreen beads (final 10 ug/mL) was added in a 1 uL dispense for a final volume of 4 uL. Plates were incubated protected from the light for 30 min at room temperature. […]
# Potency is the fitted concentration of half-maximal effect.
# M-phase phosphoprotein 8 (Homo sapiens), sequence (Q99549 whole entry, looked up): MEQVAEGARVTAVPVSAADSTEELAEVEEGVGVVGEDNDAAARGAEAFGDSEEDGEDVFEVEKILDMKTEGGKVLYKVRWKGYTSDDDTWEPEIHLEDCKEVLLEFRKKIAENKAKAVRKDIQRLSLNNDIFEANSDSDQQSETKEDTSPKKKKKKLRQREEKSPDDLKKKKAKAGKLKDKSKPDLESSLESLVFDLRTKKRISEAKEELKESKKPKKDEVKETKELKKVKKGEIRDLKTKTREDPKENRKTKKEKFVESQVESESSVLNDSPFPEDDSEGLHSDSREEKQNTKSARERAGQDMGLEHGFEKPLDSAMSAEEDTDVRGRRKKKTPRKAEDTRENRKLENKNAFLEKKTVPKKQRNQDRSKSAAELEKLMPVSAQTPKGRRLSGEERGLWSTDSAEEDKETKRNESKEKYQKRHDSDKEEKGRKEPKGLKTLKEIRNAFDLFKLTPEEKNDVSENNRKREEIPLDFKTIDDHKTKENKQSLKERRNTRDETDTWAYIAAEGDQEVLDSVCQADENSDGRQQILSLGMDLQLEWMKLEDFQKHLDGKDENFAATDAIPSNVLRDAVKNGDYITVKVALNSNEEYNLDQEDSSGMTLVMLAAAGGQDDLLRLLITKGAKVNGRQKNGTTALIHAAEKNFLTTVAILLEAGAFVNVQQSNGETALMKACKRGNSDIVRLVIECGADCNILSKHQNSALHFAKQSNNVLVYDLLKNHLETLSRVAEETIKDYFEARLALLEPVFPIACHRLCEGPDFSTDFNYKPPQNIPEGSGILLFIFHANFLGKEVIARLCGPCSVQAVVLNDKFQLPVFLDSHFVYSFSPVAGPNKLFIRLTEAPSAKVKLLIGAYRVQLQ
row,SMILES,Potency
1,c1ccc2nc(N3CCNCC3)ccc2c1,inactive
2,CN1C[C@H](C(=O)N[C@]2(C)O[C@@]3(O)[C@@H]4CCCN4C(=O)[C@H](Cc4ccccc4)N3C2=O)C[C@@H]2c3cccc4[nH]cc(c34)C[C@H]21,inactive
3,CC(N)C(=O)OC(C)(C)Cc1ccc(Cl)cc1 (stereo unspecified),inactive
4,COc1ccc(C(=O)N2CCCC2=O)cc1,inactive
5,Cc1cc(C(C)(C)C)cc(C)c1CC1=NCCN1,inactive
6,CNC(=O)Oc1ccc2c(c1)[C@]1(C)CCN(C)[C@@H]1N2C,inactive
7,COC(=O)C1=C(C)NC(C)=C(C(=O)OC)C1c1ccccc1[N+](=O)[O-],39.8 µM (active)
8,O=C(O)c1nn(Cc2ccc(Cl)cc2Cl)c2ccccc12,inactive
9,CCCCCCCCC(=O)NCc1ccc(O)c(OC)c1,inactive
10,NC(=O)CN1CCCC1=O,inactive
11,COC(=O)C1=CCCN(C)C1,inactive
